TDP1 cell noCPT – qHTS for Inhibitors of human tyrosyl-DNA phosphodiesterase 1 (TDP1): qHTS in cells in absence of CPT. Potency, µM (highest dose often 46.2 µM), for inactives: top-dose activity change, negative = growth inhibition, usual class: inhibitors. 15% of 420,000 active. DT40 Tdp1-/- hTDP1 cells, no CPT, ATP luminescence, 48 h; also: potency is read from the fitted curve at half-maximal effect; nearly all actives have a fitted effect of over 55% in size
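Readout: luminescence from CellTiter-Glo after 30 min in the dark at RT. Cells: DT40 Tdp1-/- with stable hTDP1, 400/well. Exposure: compounds alone, ≥48 hr, 37 °C.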
IL-1B inflam inh – blocks inflammasome-driven IL-1 beta release; THP-1 LPS/ATP IL-1B secretion, AlphaLISA, 16 h; hits give low values; activity change, % at 57.5 µM; 4.7% of 360,000 active; AID 743279; in the data active = activity change below about -50%; inconclusive = mostly about -30% to -49%
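Secreted IL-1B measured by AlphaLISA bead assay after 16 h compound exposure of THP-1 cells; compounds (final up to 57.5 uM) added 1 h before LPS (250 ng/mL) and ATP (1.25 mM) stimulation; lower signal means less secretion.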
DT40 TDP1 CPT – DT40-hTDP1 cell growth loss with CPT. chicken DT40 Tdp1-/-;hTDP1 cells + 20 nM CPT, ATP luminescence, 48 h. Potency, µM (series often up to 46.2 µM), for inactives: at the top dose activity change, negative = growth inhibition, most hits filed as inhibitors. 12% of 420,000 active; also: potency is read from the fitted curve at half-maximal effect; nearly all actives have a fitted effect of over 55% in size
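Chicken DT40 Tdp1-/- cells complemented with human TDP1, 400 cells/well, exposed to compounds plus 20 nM camptothecin for at least 48 h at 37 C; viability read as ATP content by CellTiter-Glo luminescence.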
HT1080NT lethal – kills 2HG-producing HT-1080-NT fibrosarcoma cells; HT-1080-NT fibrosarcoma viability, CellTiter-Glo ATP luminescence, 48 h; Potency, µM (series often up to 46.1 µM), inactives show at the top dose activity, negative = less viability, most hits filed as cytotoxic; 1.6% of 360,000 active; AID 686970;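 also: NT is the 2HG producing partner of a matched IDH1 knockdown line; potency is read from the fitted curve at half-maximal effect; 0% = DMSO-treated cells and -100% = media-only wells without cells; nearly all actives have a fitted effect of over 55% in size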
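Read-out is CellTiter-Glo luminescence after 10 minutes at room temperature, following 48 hours' compound treatment of HT-1080-NT cells (750 cells/well, RPMI, 5% FBS, 37 degrees C).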
ALOX12 inh – blocks human arachidonate 12S-lipoxygenase. P18054. purified 12hLO, xylenol orange hydroperoxide absorbance. Potency, µM (series often up to 108 µM), for inactives: top-dose activity change, negative = inhibition, actives largely listed as inhibitors. 1.1% of 580,000 active; also: potency is read from the fitted curve at half-maximal effect
Target sequence (P18054 whole entry, looked up): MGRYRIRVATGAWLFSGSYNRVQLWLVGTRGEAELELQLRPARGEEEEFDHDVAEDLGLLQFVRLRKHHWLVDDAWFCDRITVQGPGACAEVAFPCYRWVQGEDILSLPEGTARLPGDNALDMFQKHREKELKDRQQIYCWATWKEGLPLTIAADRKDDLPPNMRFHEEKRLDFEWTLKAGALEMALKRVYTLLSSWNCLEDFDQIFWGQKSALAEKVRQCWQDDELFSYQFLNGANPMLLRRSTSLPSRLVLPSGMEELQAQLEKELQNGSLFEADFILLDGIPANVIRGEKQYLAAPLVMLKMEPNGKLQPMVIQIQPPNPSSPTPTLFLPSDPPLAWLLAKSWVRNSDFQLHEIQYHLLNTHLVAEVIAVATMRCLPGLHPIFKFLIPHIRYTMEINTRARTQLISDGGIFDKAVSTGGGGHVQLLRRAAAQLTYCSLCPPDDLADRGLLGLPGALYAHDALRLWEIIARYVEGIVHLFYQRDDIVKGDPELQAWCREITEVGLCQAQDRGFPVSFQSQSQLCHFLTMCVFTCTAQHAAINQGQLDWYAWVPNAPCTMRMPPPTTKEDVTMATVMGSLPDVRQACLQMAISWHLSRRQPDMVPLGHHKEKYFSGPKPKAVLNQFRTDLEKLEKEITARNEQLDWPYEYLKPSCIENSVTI
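Purified human 12hLO (150 nM final) in 25 mM Hepes, 0.01% Triton X-100, pH 7.0 was preincubated 15 min at room temperature with compound. Then 40 uM arachidonic acid was added, 30 min. Hydroperoxide was read by Fe-XO absorbance ratio 573/405 nm.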
HT1080 IDH1KD tx – HT-1080 IDH1 knockdown cell toxicity (counter line); HT-1080 IDH1 knockdown viability, ATP luminescence, 48 h; Potency, µM (titrated, usually from 46.1 µM), for inactives: at the highest dose activity, negative = toxicity, actives largely listed as cytotoxic; 2% of 360,000 active;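 also: potency is read from the fitted curve at half-maximal effect; 0% = DMSO wells and -100% = cell-free medium wells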
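HT-1080-IDH1KD cells (IDH1 knocked down), 750/well in RPMI with 5% FBS, treated with compound 48 h at 37 degrees C. Viability by CellTiter-Glo luminescence, normalised to DMSO and no-cell wells; concentration-response curves classed.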
An asterisk follows results filed as active; ? = inconclusive; · = no result shown; ! = not active in a repeat; [ ] = another dose, or the depositor's remark. Only a selection was taken, and hits are over-represented in it overall. Unless noted, calls follow the shape of the dose curve; as a rule, active = well fitted curve in the direction sought with a large enough effect; inconclusive = small, poorly fitted or top-dose-only effect, or another doubt; inactive = no such curve, though single readings can be large; an effect the other way counts as inactive or inconclusive. Unless noted, % is scaled to controls: 0 for no effect and ±100 for the full control effect.

SMILES | TDP1 cell noCPT | IL-1B inflam inh | DT40 TDP1 CPT | HT1080NT lethal | ALOX12 inh | HT1080 IDH1KD tx
O=C(NNc1ccccc1)c1ccccc1 | -15% | 18 | -24% | ? | -16% | -18%
O=C(/C=C/Sc1ccc(C(F)(F)F)cn1)c1ccccc1 | 2.3µM* | ? | 2.9µM* | -2% | ? | 5%
C#CCN(C[C@@H]1[C@@H](OC(=O)NC2CCCC2)[C@@H](OC(=O)NC2CCCC2)CN(C(=O)OC(C)C)N1C(=O)OC(C)C)S(=O)(=O)c1ccc(C)cc1 | 21µM* | -20 | ? | -8% | 13% | -20%
CNC(=O)[C@@H](C1CC1)N1CCC[C@H]1C(=O)NC(C)(C)C | · | · | · | · | 7%[176 µM] | ·
CC(NNC(=S)N1CCN(c2ccccn2)CC1)c1nccc2ccccc12 (configuration not stated) | 0.018µM* | -101* | 0.0092µM* | -19% | ? | ?
Cc1ncccc1C(=O)N1CCCC(C(=O)c2ccc3c4c(cccc24)CC3)C1 (configuration not stated) | ? | -6 | ? | -22% | -5% | -4%
COc1cccc2c(Nc3ccccc3C)cc(C)nc12 | 13µM* | -101* | 18µM* | ? | 0% | ?
Cc1nn2c(nc(N3CCCCC3)c3ccccc32)c1C=O | ? | -74* | -6% | ? | 5% | -25%
Cc1c(CC(=O)NC(C)C)c2c(n1Cc1ccc(F)cc1)CCCC2=O | · | · | · | · | 7% | ·
Clc1ccc(-n2nnnc2-c2ccccc2)cc1 | -10% | -6 | -15% | 1% | -24% | -15%
COc1ccc(OC)c(NS(=O)(=O)c2ccc(-n3cccn3)cc2)c1 | 10µM* | 13 | ? | -29% | -17% | -24%
O=[N+]([O-])c1cccc(COc2cccc(CN3CCOCC3)c2)c1 | -24% | 0 | -10% | -7% | -17% | -7%
COc1ccc(-n2nc(C(=O)N3CCCCC3C)c3c4ccccc4n(C)c3c2=O)cc1Cl (configuration not stated) | ? | · | ? | · | -20% | ·
Cc1ccc(/C(C#N)=C\c2cccn2C)cc1 | · | · | · | · | 45µM* | ·
CC(=O)c1ccc(NC(=S)Nc2ccc(Br)c(Cl)c2)cc1 | ? | ? | ? | -18% | ? | -28%
CCNC(=O)Cc1ccc(S(=O)(=O)N2CCOCC2)s1 | 8% | 15 | 9% | 1% | -2% | 5%
COc1cc(OC)c(OC)cc1/C=C/c1nc2cc3ccccc3cc2c(=O)n1-c1ccc(F)cc1F | 8.2µM* | · | 12µM* | · | ? | ·
CC(=O)Oc1cccc(/C=C2\Sc3ccccc3C2=O)c1 | ? | -24 | 7% | -5% | ? | -7%
Fc1cccc(Nc2nc(N3CCOCC3)nc(N3CCOCC3)n2)c1 | -26% | ? | 18µM* | 0% | 1% | -9%
CCOC(=O)[C@]12CCCC=C1N(Cc1ccc3c(c1)OCO3)C(=O)[C@H](CC(=O)NCCCOC)C2 | -27% | 10 | -28% | 12% | -2% | 2%
CCOc1ccc(CCNC(=O)c2ccc(CS(=O)Cc3ccc(Cl)cc3)o2)cc1 (configuration not stated) | ? | -8 | 16µM* | -4% | -9% | -11%
Cc1cccc(Oc2ccc3c(c2)Oc2ccccc2NC3=O)c1 | ? | · | 16µM* | · | ? | ·
CC1CC[C@@]2(OC1)OC1CC3C4CC(O)C5CC(O)CCC5(C)C4CCC3(C)C1[C@@H]2C (some centres not stated) | · | · | · | · | 3% | ·
CCCNC(=O)c1c(N)n(-c2ccc3c(c2)OCO3)c2nc3ccccc3nc12 | 15µM* | -22 | 8.2µM* | 4% | 0% | 2%
CC(C)N(C(=O)c1cccc(F)c1)C(C)C | · | · | · | · | -67% | ·
SMILES | TDP1 cell noCPT | IL-1B inflam inh | DT40 TDP1 CPT | HT1080NT lethal | ALOX12 inh | HT1080 IDH1KD tx
CCn1cc(S(=O)(=O)N2CCCC2c2nncn2Cc2ccncc2)cn1 (configuration not stated) | · | · | · | · | 44% | ·
Cn1cc(-c2cc3n(n2)CCC(=O)N3CCCC(=O)NCc2ccc(Cl)cc2)c2ccccc21 | ? | · | ? | · | -23% | ·
O=C(CSc1nnc(-c2ccccc2Br)o1)N1CCc2ccccc2C1 | ? | -60* | ? | -27% | -20% | 9%[9.24 µM]
CC(=O)N1CCN(S(=O)(=O)c2cccc(C(=O)NC3CCCC(C)C3C)c2)CC1 (configuration not stated) | ? | 14 | -26% | -3% | -7% | -8%
CC(C)(C)c1ccc(-n2ncc3c2CCCC3NC(=O)CCCn2cncn2)cc1 (configuration not stated) | ? | -12 | 13µM* | 0% | -7% | -22%
CC(=O)C[C@H]1c2cc(F)cc(F)c2S(=O)(=O)N1C1CCN(Cc2ccccc2)CC1 | 4µM* | · | 5.6µM* | · | · | ·
Oc1ccc(Cl)cc1/C=N/c1nccs1 | 11µM* | 13 | 13µM* | -7% | 4% | ?
CCCCC(=O)Nc1ccc2oc(-c3ccc(OC)cc3)nc2c1 | · | · | · | · | -7% | ·
O=C(NCCc1ccc(Cl)cc1)C1CCN(C(=O)N2CCOc3ccccc32)CC1 | 23µM* | -27 | 26µM* | -2% | 25% | 0%
CN(Cc1nccn1C)C(=O)c1ccc2nc(Cc3ccccc3F)oc2c1 | 18% | 4 | -3% | 7% | 1% | 11%
CCOCCCNC(=O)[C@H]1CCC[C@H]1NC(=O)c1ccncc1 | · | · | · | · | 53% | ·
CC(C)=CCc1c2c(c3occ(-c4ccc(O)c(O)c4)c(=O)c3c1O)C=CC(C)(C)O2 | 1.5µM* | -62* | 1.3µM* | ? | 40µM*! | ?
COc1cc(OC)cc(-c2c(C#Cc3ccsc3)c3cc(-c4ccc(OC)c(OC)c4)ccc3n2C)c1 | -15% | 24 | -9% | 0% | ? | 0%
N#Cc1ccc(CN2CCC[C@H]2C(=O)N2CCCCCCNC(=O)CC2)cc1 | · | · | · | · | 31% | ·
N#CC1=C(SCC(=O)c2ccc(Cl)cc2)NC2=C(C(=O)CCC2)C1c1ccco1 (configuration not stated) | 5.8µM* | -88* | 5.2µM* | 18µM* | 5% | 18µM*
Cc1cc(=O)n2[nH]c(N)c(N=Nc3ccccc3)c2n1 | 29µM* | 0 | ? | 0% | -19% | -21%

Bioassay records: PubChem BioAssay, National Center for Advancing Translational Sciences (NCATS)
